Experimental data: publication PMC5540273 (PLoS ONE, 2017)

Test system: DYRK2
Settings: concentration: 1 μM, replicates: in singlicate; n = 1
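Also: KINOMEscan kinase panel screen.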

Row | SMILES | %Inh
1 | CN1C(=O)C(Nc2ccccc2)=C(c2ccccc2)C1=O [SB-300079] | 10%
2 | CCC(=O)c1c(-c2ccccc2)c2cc(Cl)ccc2c(=O)n1Cc1ccc(C(=O)O)cc1 | 15%
3 | COc1cc(Nc2nccc(N3CCC(NC(=O)C(C)c4ccc(Cl)cc4)C3)n2)cc(OC)c1OC (stereo not drawn) [GSK1379757] | 0%
4 | O=C(NCc1cccs1)c1cc(C(=O)c2c(Cl)cccc2Cl)c[nH]1 [GW823670] | 0%
5 | Cl.c1ccc(Cn2cnc3cc(Nc4ncnc5ccccc45)ccc32)cc1 [GW272142] | 21%
6 | COc1cc2ncn(-c3cc(OCc4ccc(S(C)(=O)=O)cc4)c(C(N)=O)s3)c2cc1OC [GW869979] | 1%
7 | CCS(=O)c1ccc(-c2coc3ccc(-c4nnc(C)o4)cc23)cc1 (stereo not drawn) | 0%
8 | O=C(Nc1n[nH]c2nc(-c3ccccc3)c(Br)cc12)C1CC1 [SB-708998] | 1%
9 | Cl.NS(=O)(=O)c1cccc(Nc2cc(-c3ccc(F)cc3)n[nH]2)c1 [GW824645] | 24%
10 | COC(=O)c1c(-c2ccccc2)c2cc(Br)ccc2c(=O)n1Cc1ccc(NC(=O)CCC(=O)O)cc1 | 8%
11 | CCCNC(=O)Nc1ccc(Oc2ncnc3ccn(C)c23)cc1 | 24%
12 | FC(F)(F)c1ccc(-c2ncn(CCCN3CCOCC3)c2-c2ccncc2)cc1 [SB-217780] | 25%
13 | Cc1c(Cn2c(C)nn3c(=O)cc(N4CCO[C@H](C)C4)nc23)cccc1C(F)(F)F [GSK2373690] | 17%
14 | COc1cccc(-n2cnc3c(N)ncnc32)c1 [SKF-97416] | 39%
15 | Nc1nc(N)c2nc(-c3ccccc3)[nH]c2n1 [SKF-12778] | 44%
16 | COc1ccc(CNC(=O)NC2CCN(c3ccnc(Nc4ccc(F)cc4)n3)C2)cc1 (stereo not drawn) [GSK1379706] | 0%
17 | COc1cccc(C2=C(N(C)c3ccccc3)C(=O)NC2=O)c1 [SB-334865] | 0%
18 | COc1ccc(-c2cc3c(C)nc(N)nc3n([C@H]3CC[C@H](OCCO)CC3)c2=O)cn1 | 0%

Row | SMILES | %Inh
19 | Nc1ncnc2c1ncn2-c1cccc2ccccc12 [SKF-97184] | 6%
20 | Cc1ccc(-c2ccc3c(ccc4sc5c(c43)NC[C@@H](C)N=C5N(C)C)n2)cn1 | 0%
21 | COc1cccc(C2=C(Nc3cccc(C(=O)O)c3)C(=O)NC2=O)c1 [SB-390770] | 0%
22 | Cc1nc(N(C)[C@H]2CN(C(=O)CC#N)CC[C@H]2C)c2cc[nH]c2n1 | 7%
23 | CN(C)c1cc(-c2ccc3c(N)n[nH]c3c2)nc(N)n1 [GSK2219329] | 67%
24 | COc1ccc(-c2cc3c(C)nc(N)nc3n([C@H]3CC[C@H](O)CC3)c2=O)cn1 | 0%
25 | OCCCNc1nccc(-c2c(-c3cccc(C(F)(F)F)c3)nn3cc(C(F)(F)F)ccc23)n1 [GW630813] | 0%
26 | O=C(Nc1n[nH]c2cc(-c3ccccc3F)ccc12)C1CC1 [SB-733371] | 3%
27 | Nc1nc(-c2ccccc2F)c(-c2ccnc3ccccc23)s1 [GW560459] | 0%
28 | Cn1c(=O)c(F)c(Nc2ccc(I)cc2F)c2c(=O)n(OC[C@H](O)CO)cnc21 | 0%
29 | Cc1cc(Nc2nc(-c3cccc(C)n3)nc3ccccc23)ccn1 [GW872411] | 0%
30 | COc1cc2nccc(Nc3ccc(OCc4ccc(NC(C)=O)cc4)cc3)c2cc1OC.Cl [GW440135] | 4%
31 | Cc1nnc(-c2ccc(C)c(-c3ccc(C(=O)O)cc3)c2)o1 [GW608005] | 8%
32 | CCS(=O)(=O)c1ccc(OC)c(Nc2ncc(-c3ccc(F)cc3)o2)c1.Cl [GW591947] | 17%
33 | CCc1ccc(-c2ccc3c(c2)-c2nn(C)cc2S(=O)(=O)N3C)cc1 | 0%
34 | CCC(=O)c1c(-c2ccccc2)c2cc(Cl)ccc2c(=O)n1Cc1cc(S(C)(=O)=O)n(CCC(C)(C)O)n1 | 62%
35 | C[C@@H]1CC[C@H](C(=O)NC2CCCCC2)CN1c1cc(-c2ccc3c(N)n[nH]c3c2)nc(N)n1 [GSK2291363] | 20%
36 | O=c1cc(N2CCOCC2)nc2n(Cc3ccc(F)c(Cl)c3)ccn12 [GSK2297099] | 0%

Test system: EGFR
Settings: concentration: 1 μM, replicates: in singlicate; n = 1

Row | SMILES | %Inh
37 | CN1C(=O)C(Nc2ccccc2)=C(c2ccccc2)C1=O [SB-300079] | 16%
38 | CCC(=O)c1c(-c2ccccc2)c2cc(Cl)ccc2c(=O)n1Cc1ccc(C(=O)O)cc1 | 0%
39 | COc1cc(Nc2nccc(N3CCC(NC(=O)C(C)c4ccc(Cl)cc4)C3)n2)cc(OC)c1OC (stereo not drawn) [GSK1379757] | 23%
40 | O=C(NCc1cccs1)c1cc(C(=O)c2c(Cl)cccc2Cl)c[nH]1 [GW823670] | 0%
41 | Cl.c1ccc(Cn2cnc3cc(Nc4ncnc5ccccc45)ccc32)cc1 [GW272142] | 20%
42 | COc1cc2ncn(-c3cc(OCc4ccc(S(C)(=O)=O)cc4)c(C(N)=O)s3)c2cc1OC [GW869979] | 25%
43 | CCS(=O)c1ccc(-c2coc3ccc(-c4nnc(C)o4)cc23)cc1 (stereo not drawn) | 5%
44 | O=C(Nc1n[nH]c2nc(-c3ccccc3)c(Br)cc12)C1CC1 [SB-708998] | 1%
45 | Cl.NS(=O)(=O)c1cccc(Nc2cc(-c3ccc(F)cc3)n[nH]2)c1 [GW824645] | 0%
46 | COC(=O)c1c(-c2ccccc2)c2cc(Br)ccc2c(=O)n1Cc1ccc(NC(=O)CCC(=O)O)cc1 | 0%
47 | CCCNC(=O)Nc1ccc(Oc2ncnc3ccn(C)c23)cc1 | 15%
48 | FC(F)(F)c1ccc(-c2ncn(CCCN3CCOCC3)c2-c2ccncc2)cc1 [SB-217780] | 19%
49 | Cc1c(Cn2c(C)nn3c(=O)cc(N4CCO[C@H](C)C4)nc23)cccc1C(F)(F)F [GSK2373690] | 10%
50 | COc1cccc(-n2cnc3c(N)ncnc32)c1 [SKF-97416] | 18%
51 | Nc1nc(N)c2nc(-c3ccccc3)[nH]c2n1 [SKF-12778] | 14%
52 | COc1ccc(CNC(=O)NC2CCN(c3ccnc(Nc4ccc(F)cc4)n3)C2)cc1 (stereo not drawn) [GSK1379706] | 20%
53 | COc1cccc(C2=C(N(C)c3ccccc3)C(=O)NC2=O)c1 [SB-334865] | 36%
54 | COc1ccc(-c2cc3c(C)nc(N)nc3n([C@H]3CC[C@H](OCCO)CC3)c2=O)cn1 | 12%

Row | SMILES | %Inh
55 | Nc1ncnc2c1ncn2-c1cccc2ccccc12 [SKF-97184] | 45%
56 | Cc1ccc(-c2ccc3c(ccc4sc5c(c43)NC[C@@H](C)N=C5N(C)C)n2)cn1 | 23%
57 | COc1cccc(C2=C(Nc3cccc(C(=O)O)c3)C(=O)NC2=O)c1 [SB-390770] | 12%
58 | Cc1nc(N(C)[C@H]2CN(C(=O)CC#N)CC[C@H]2C)c2cc[nH]c2n1 | 0%
59 | CN(C)c1cc(-c2ccc3c(N)n[nH]c3c2)nc(N)n1 [GSK2219329] | 43%
60 | COc1ccc(-c2cc3c(C)nc(N)nc3n([C@H]3CC[C@H](O)CC3)c2=O)cn1 | 0%
61 | OCCCNc1nccc(-c2c(-c3cccc(C(F)(F)F)c3)nn3cc(C(F)(F)F)ccc23)n1 [GW630813] | 26%
62 | O=C(Nc1n[nH]c2cc(-c3ccccc3F)ccc12)C1CC1 [SB-733371] | 0%
63 | Nc1nc(-c2ccccc2F)c(-c2ccnc3ccccc23)s1 [GW560459] | 36%
64 | Cn1c(=O)c(F)c(Nc2ccc(I)cc2F)c2c(=O)n(OC[C@H](O)CO)cnc21 | 3%
65 | Cc1cc(Nc2nc(-c3cccc(C)n3)nc3ccccc23)ccn1 [GW872411] | 0%
66 | COc1cc2nccc(Nc3ccc(OCc4ccc(NC(C)=O)cc4)cc3)c2cc1OC.Cl [GW440135] | 18%
67 | Cc1nnc(-c2ccc(C)c(-c3ccc(C(=O)O)cc3)c2)o1 [GW608005] | 22%
68 | CCS(=O)(=O)c1ccc(OC)c(Nc2ncc(-c3ccc(F)cc3)o2)c1.Cl [GW591947] | 4%
69 | CCc1ccc(-c2ccc3c(c2)-c2nn(C)cc2S(=O)(=O)N3C)cc1 | 0%
70 | CCC(=O)c1c(-c2ccccc2)c2cc(Cl)ccc2c(=O)n1Cc1cc(S(C)(=O)=O)n(CCC(C)(C)O)n1 | 31%
71 | C[C@@H]1CC[C@H](C(=O)NC2CCCCC2)CN1c1cc(-c2ccc3c(N)n[nH]c3c2)nc(N)n1 [GSK2291363] | 45%
72 | O=c1cc(N2CCOCC2)nc2n(Cc3ccc(F)c(Cl)c3)ccn12 [GSK2297099] | 18%
